Measurements: PubChem BioAssay (NCI)
About 83,000 compounds went through this panel and 20% of them were active in at least one assay; those are over-represented in the sample as a whole.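 Negative percent growth values reflect cell death: -40 means 40% of the cells present at the start died, and -100 means all died.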 Values without a mark were called inactive. The source made the active and inactive calls. Rule for the calls: active = growth percent below 10; inactive = the rest.

How the values were obtained:
Assay in all cases: NCI-60 one-dose screen, 48 h (100 = growth as untreated, 0 = no growth, -100 = all killed)
Settings in all cases: 10 µM unless noted
[1] = test system: NCI-H23 lung
[2] = test system: NCI-H226 lung
[3] = test system: NCI-H322M lung
[4] = test system: HOP-62 NSCLC
[5] = test system: NCI-H460 lung
[6] = test system: HOP-92 NSCLC
[7] = test system: NCI-H522 lung
[8] = test system: 786-0 renal
[9] = test system: DU-145 prostate
[10] = test system: K-562 leukemia
[11] = test system: MALME-3M melanoma
[12] = test system: MDA-MB-231 breast
[13] = test system: RXF 393 renal
[14] = test system: SF-268 CNS
[15] = test system: SF-539 CNS
[16] = test system: UACC-257 melanoma
[17] = test system: M14 melanoma
[18] = test system: A549/ATCC NSCLC
[19] = test system: COLO 205 colon
[20] = test system: SF-295 CNS

Row | Structure (SMILES) | growth [1] | growth [2] | growth [3] | growth [4] | growth [5] | growth [6] | growth [7] | growth [8] | growth [9] | growth [10] | growth [11] | growth [12] | growth [13] | growth [14] | growth [15] | growth [16] | growth [17] | growth [18] | growth [19] | growth [20]
1 | Cc1c(C(N)=O)sc2nc(C)n(/N=c3\scc(-c4ccccc4)n3Cc3ccccc3)c(=O)c12 | 20.5% | 30.9% | 35.4% | 24.2% | 7.46% (active) | -19.1% (active) | 24.9% | 50.7% | 42.2% | 8.42% (active) | 60.5% | 43% | -5.46% (active) | 21.3% | 22.2% | 4.85% (active) | 36.4% | – | – | –
2 | CCCCOc1nc2ccc(Cl)cc2cc1/C=C/C(=O)/C=C1/CC(c2cc3cc(Cl)ccc3nc2OCCCC)Nc2ccccc2N1 (stereo unspecified) | 87.2% | 90.8% | 103% | 94.8% | 85% | 77.3% | – | 99.1% | 103% | 91.7% | 79.4% | 81% | – | 97.9% | 91.9% | 100% | – | 94.2% | 90.9% | 96.2%
3 | COc1ccc(-c2nnc(-c3ccc4c(c3)nc(-c3ccccc3)n4C3CCCCC3)o2)cc1 | 62.5% | 46.4% | 87% | 50.5% | 64.4% | 57% | 17.6% | 77.5% | 71.7% | – | 69.4% | 72.9% | 97.3% | 71.2% | 88.1% | 67.4% | 38.9% | – | – | 53.2%
4 | C=C1c2c(C)nn(-c3ccc(NC(C)=O)cc3)c2N(C)C23CC1C1(C)c4c(C)nn(-c5ccc(NC(C)=O)cc5)c4N(C)C(C)(CC12)C3 (stereo unspecified) | 58.2% | 47.2% | 61.2% | 55.9% | 8.58% (active) | 65% | – | 43.5% | 46.8% | 14.9% | 71.1% | 48.4% | 29.9% | 43.8% | 63.1% | 38.4% | 19.6% | 26.3% | – | 35.6%
5 | Cc1ccc(O)c(C(=O)c2ccccc2Cl)c1 | 94.3% | 100% | 109% | 98.3% | 109% | 112% | – | 99.1% | 126% | 91.4% | 106% | 109% | 104% | 104% | 96% | 108% | – | 104% | 138% | 94.6%
6 | Cc1ccc(/C=C(\C#N)n2nnc3cc(Cl)c(Cl)cc32)cc1 | 24.8% | -9.44% (active) | 49.5% | 33.8% | 12.8% | -7.83% (active) | 17.3% | 5.73% (active) | 3.78% (active) | 6.41% (active) | 44% | -14.9% (active) | -33.5% (active) | 12% | -13.1% (active) | 50.3% | -23% (active) | – | – | -0.103% (active)
7 | O=S(=O)(NCCNc1cc(-c2c(-c3cccc(O)c3)nc3sccn23)ccn1)c1ccc(Cl)cc1 | 79.1% | 62.4% | 86% | 103% | 58.3% | 74.7% | 66.1% | 62.1% | 67.8% | 42.5% | 94% | 80.6% | 71.7% | 47.9% | 91.8% | 95.2% | 68.2% | – | – | 85%
8 | CC1(C)CC(=O)c2c(ccc(C(=O)C[C@H](N)CO)c2N)O1 | 54.4% | 58.3% | 15% | 22% | 6.79% (active) | 53.7% | – | 77.5% | 38% | 37.1% | 48.6% | 54.6% | 44.1% | 34.2% | 23.7% | 49.1% | – | 34.7% | 47% | 42.9%
9 | CCCCNC(=O)NS(=O)(=O)c1ccc(N2N=C(c3ccc(C)cc3C)CC2c2ccc(N(C)C)cc2)cc1 (stereo unspecified) | 69.5% | 82.9% | 87.4% | 88.6% | 39.2% | 71.5% | – | 53.1% | 84.8% | 44.4% | 101% | 80.1% | 79.5% | 79.9% | 62.6% | 66.1% | – | 40.6% | 75.6% | –
10 | CC(C)(C)OC(=O)N1Cc2cc3ccccc3nc2C1CO (stereo unspecified) | 85.9% | 92.1% | 104% | 102% | 107% | 96.7% | – | 95.8% | 98.6% | 133% | 120% | 96.6% | 66.5% | 102% | 95.7% | 19.1% | 98.7% | 95.6% | – | 92.8%
11 | NC(N)=N/N=C(/c1ccccc1)c1ccc(N)cc1 | 101% | 89.6% | 91.2% | 100% | 110% | 92.8% | – | 105% | 116% | 113% | 122% | 103% | 108% | 115% | 103% | 92.7% | 104% | 99.5% | – | –
12 | O=[N+]([O-])c1ccc(-c2cc3c(Nc4ccc(Cl)c(C(F)(F)F)c4)ncnc3s2)cc1 | -6.97% (active) | 20.1% | 20.9% | 20.8% | 4.13% (active) | -14.3% (active) | -1.24% (active) | 19.2% | 23% | – | -22.8% (active) | 5.95% (active) | 5.99% (active) | 24.3% | 14.9% | -18.6% (active) | 19.4% | – | – | -6.39% (active)
13 | COc1cc2ccccc2cc1C(=O)NC(=S)Nc1ccc(-c2nc3ccccc3[nH]2)cc1 | 72.9% | 102% | 90.9% | 79.9% | 69.1% | 93.7% | 89.6% | 38% | 56.1% | 75.6% | 48% | 52.9% | 86.2% | 62% | 14.7% | 98% | 79.3% | – | – | 80.5%
14 | C/C(=N\NC(=O)Cn1c(-c2ccc(S(C)(=O)=O)cc2)nc2cc(Cl)ccc21)c1ccc(Cl)cc1 | 83% | 79% | 86% | 80.9% | 82.8% | 86.2% | – | 92.1% | 90% | 62.9% | 90.3% | 73.4% | 79.3% | 72.4% | 83.1% | 79.2% | 81% | 66.7% | – | 81.1%
15 | O=C(c1ccccc1)c1ccc(Cl)c([N+](=O)[O-])c1 | 100% | 104% | 90.6% | 124% | 101% | 99.1% | 77% | 103% | 75.4% | 7.38% (active) | – | 114% | 104% | 88.6% | 97.9% | 87.6% | 94.6% | – | – | 99%
16 | Nc1nc(N)c(-c2ccc(Cl)cc2)c(/C=C/c2ccc([N+](=O)[O-])cc2)n1 | 90.8% | 91.4% | 46.8% | 100% | 11.4% | 76.1% | 97.4% | 99.3% | 87.2% | 19.4% | – | 95.4% | 74.7% | 79.3% | 93.5% | 66.3% | 63.6% | – | – | 51.5%
17 | O=c1ccn(C2OC(F)(CO)C(O)C2F)c(=O)[nH]1 (stereo unspecified) | 100% | 102% | 113% | 82.7% | 107% | 98.1% | – | 96% | 110% | 112% | 110% | 114% | 141% | 100% | 100% | 95.1% | 95.3% | 104% | – | 98.3%
18 | O=C1CCC(N2C(=O)c3cccc(NCCCC4CCN(CCNC(=O)c5cc6c(o5)C(=O)c5ccccc5C6=O)CC4)c3C2=O)C(=O)N1 (stereo unspecified) | -59.6% (active) | -69.2% (active) | -98.8% (active) | -52.9% (active) | -71.1% (active) | 49% | -51.7% (active) | -26.2% (active) | -94.9% (active) | 2.99% (active) | -99.2% (active) | -25.2% (active) | -52.9% (active) | -32.7% (active) | -99.1% (active) | -85.5% (active) | -83.2% (active) | – | – | -95.2% (active)
